Laboratory results taken from the supplement of paper PMC10849652.
The full data set covers some 7,900 targets. This sample favours those with a hit. About 0.6% of all pairs of compound and target were hits. Values without a mark were called inactive.

Legend:
Experiment in all cases: log2 fold change, soluble protein after heating vs DMSO (PISA); higher = thermal stabilisation; K562 cells, 10 uM, 30 min; active = over 0.2 and 3.5 SD of the protein, either way, in both replicates (recomputed)
[1] = compound: C1=CC=C(C=C1)[C@H](COC2=CC3=C(C=C2)NC(=O)N3)NC(=O)C4=CC=CN(C4=O)CC5=CC(=C(C=C5)F)F
Method in brief: (§1)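 K562 cells at 2×10^6 cells/mL were exposed to 10 μM compound for 30 min, then aliquots were heated for 3 min across 48°C-58°C, pooled, and extracted in PBS containing 0.5% NP-40 at 4°C. The supernatant after 21,000xg for 90 min was taken as soluble protein and measured by TMTpro 16plex LC-MS/MS with channel sums equalised. Thermal stability is reported relative to control samples, with values from duplicates. Fold changes are given on a log2 scale.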

[2] = compound: CC1=C(SC2=C1C(=N[C@H](C3=NN=C(N32)C)CC(=O)N)C4=CC=C(C=C4)Cl)C
Method in brief: as §1

[3] = compound: CC1=C2C(=CC=C1)N=C(N(C2=O)C3=CC=CC=C3C)CN4C=NC5=C(N=CN=C54)N
Method in brief: as §1

[4] = compound: Cc1sc2c(c1C)C(c1ccc(Cl)cc1)=N[C@@H](CC(=O)OC(C)(C)C)c1nnc(C)n1-2
Method in brief: as §1

[5] = compound: c1ccc([C@@H]2C[C@H]2NC2CCNCC2)cc1
Method in brief: as §1

Sequence of UniProt Q8N4L2 (Q8N4L2 whole entry, looked up): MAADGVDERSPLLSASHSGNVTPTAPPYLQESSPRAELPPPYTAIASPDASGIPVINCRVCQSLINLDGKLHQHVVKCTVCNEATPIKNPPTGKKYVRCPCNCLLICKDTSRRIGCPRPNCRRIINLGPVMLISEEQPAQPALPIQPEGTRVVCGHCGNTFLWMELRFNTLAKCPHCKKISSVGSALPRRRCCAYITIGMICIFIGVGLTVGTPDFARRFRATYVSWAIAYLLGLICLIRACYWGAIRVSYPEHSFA
Sequence of UniProt Q9Y478 (Q9Y478 whole entry, looked up): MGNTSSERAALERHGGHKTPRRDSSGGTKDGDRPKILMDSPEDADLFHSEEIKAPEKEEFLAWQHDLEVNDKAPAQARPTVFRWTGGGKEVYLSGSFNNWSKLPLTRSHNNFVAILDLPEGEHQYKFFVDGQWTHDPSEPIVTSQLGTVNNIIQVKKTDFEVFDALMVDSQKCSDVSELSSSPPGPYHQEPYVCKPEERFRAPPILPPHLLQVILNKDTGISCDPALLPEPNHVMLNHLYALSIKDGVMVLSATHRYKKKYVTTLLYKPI
Sequence of UniProt O15355 (O15355 whole entry, looked up): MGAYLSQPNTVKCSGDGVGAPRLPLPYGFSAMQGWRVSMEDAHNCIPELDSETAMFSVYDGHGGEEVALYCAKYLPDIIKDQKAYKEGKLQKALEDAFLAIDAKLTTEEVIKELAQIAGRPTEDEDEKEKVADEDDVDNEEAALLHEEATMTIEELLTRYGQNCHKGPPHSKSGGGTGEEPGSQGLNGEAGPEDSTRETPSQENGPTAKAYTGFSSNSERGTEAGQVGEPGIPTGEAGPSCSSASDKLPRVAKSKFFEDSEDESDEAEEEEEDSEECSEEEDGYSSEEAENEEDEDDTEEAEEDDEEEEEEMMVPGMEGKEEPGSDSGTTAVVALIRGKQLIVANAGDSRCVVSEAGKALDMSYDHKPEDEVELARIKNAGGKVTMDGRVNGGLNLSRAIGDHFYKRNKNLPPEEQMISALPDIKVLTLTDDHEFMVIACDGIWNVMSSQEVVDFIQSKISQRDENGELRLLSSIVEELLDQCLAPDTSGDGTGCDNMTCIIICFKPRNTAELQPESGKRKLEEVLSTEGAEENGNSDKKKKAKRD
Sequence of UniProt Q8IV08 (Q8IV08 whole entry, looked up): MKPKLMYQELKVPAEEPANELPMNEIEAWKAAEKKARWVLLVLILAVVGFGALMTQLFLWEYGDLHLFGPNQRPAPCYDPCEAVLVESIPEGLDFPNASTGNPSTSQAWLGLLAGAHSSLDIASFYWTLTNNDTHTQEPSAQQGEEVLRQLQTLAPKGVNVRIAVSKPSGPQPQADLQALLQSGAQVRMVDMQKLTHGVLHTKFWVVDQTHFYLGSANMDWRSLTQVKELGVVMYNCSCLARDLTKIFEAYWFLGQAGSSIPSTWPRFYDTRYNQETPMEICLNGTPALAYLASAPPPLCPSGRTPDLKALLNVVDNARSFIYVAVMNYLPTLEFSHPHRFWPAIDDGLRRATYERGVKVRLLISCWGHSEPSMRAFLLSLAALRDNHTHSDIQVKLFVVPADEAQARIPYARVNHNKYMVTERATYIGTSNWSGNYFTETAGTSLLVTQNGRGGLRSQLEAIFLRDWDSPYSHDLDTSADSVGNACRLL
Sequence of UniProt Q14997 (Q14997 whole entry, looked up): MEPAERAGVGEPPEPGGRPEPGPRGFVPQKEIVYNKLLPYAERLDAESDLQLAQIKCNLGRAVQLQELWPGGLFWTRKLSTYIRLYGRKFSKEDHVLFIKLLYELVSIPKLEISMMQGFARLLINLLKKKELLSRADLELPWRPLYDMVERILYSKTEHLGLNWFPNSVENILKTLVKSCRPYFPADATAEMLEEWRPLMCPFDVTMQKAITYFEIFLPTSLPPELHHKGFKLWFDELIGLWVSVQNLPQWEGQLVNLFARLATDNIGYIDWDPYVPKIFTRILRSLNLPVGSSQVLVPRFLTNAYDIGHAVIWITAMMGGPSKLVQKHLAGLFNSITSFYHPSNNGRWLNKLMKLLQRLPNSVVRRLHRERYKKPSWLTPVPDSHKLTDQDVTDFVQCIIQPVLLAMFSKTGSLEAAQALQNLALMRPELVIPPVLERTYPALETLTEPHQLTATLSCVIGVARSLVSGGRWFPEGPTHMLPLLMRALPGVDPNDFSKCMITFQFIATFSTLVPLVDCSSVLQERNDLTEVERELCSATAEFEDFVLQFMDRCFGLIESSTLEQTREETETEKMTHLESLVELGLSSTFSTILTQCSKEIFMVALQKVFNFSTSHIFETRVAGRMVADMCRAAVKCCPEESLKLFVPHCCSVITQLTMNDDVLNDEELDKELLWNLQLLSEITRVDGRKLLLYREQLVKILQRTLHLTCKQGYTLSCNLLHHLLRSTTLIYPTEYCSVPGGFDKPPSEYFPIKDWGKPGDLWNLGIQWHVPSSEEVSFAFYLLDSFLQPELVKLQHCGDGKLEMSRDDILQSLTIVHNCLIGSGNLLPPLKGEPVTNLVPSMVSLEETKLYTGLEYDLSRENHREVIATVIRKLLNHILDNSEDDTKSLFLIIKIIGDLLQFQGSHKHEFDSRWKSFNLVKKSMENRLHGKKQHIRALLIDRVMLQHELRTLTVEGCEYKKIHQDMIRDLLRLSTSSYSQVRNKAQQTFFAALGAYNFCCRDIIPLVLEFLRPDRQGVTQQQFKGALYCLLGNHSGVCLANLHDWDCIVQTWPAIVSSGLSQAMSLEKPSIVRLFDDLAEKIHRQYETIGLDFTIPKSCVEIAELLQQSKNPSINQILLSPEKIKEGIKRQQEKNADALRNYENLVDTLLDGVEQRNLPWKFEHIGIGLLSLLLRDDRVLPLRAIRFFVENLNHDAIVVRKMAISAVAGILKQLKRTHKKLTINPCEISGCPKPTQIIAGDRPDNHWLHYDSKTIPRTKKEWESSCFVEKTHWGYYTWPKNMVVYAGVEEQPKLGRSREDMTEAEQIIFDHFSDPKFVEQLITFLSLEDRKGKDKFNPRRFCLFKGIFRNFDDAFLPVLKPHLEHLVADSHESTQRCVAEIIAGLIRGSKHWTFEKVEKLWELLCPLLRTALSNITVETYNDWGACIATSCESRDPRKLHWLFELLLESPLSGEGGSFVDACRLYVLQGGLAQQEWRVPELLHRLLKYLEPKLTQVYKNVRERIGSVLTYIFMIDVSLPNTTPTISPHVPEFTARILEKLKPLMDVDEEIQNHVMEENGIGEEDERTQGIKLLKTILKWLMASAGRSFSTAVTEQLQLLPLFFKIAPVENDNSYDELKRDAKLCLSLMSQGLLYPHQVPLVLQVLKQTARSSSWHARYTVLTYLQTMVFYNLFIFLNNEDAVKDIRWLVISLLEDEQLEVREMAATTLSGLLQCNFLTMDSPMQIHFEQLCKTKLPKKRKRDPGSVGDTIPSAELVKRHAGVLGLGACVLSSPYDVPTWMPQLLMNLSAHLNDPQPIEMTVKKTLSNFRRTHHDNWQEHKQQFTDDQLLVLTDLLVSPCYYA
Sequence of UniProt P35227 (P35227 whole entry, looked up): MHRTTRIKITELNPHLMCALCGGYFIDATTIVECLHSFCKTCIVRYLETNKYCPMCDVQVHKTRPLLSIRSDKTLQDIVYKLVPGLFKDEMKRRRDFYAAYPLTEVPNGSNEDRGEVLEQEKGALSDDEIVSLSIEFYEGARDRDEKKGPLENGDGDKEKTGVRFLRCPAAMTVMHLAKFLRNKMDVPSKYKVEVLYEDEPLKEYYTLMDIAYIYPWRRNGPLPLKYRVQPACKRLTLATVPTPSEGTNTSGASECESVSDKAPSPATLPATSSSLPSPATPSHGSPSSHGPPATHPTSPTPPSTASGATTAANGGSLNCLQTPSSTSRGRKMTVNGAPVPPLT
Sequence of UniProt Q96PU8 (Q96PU8 whole entry, looked up): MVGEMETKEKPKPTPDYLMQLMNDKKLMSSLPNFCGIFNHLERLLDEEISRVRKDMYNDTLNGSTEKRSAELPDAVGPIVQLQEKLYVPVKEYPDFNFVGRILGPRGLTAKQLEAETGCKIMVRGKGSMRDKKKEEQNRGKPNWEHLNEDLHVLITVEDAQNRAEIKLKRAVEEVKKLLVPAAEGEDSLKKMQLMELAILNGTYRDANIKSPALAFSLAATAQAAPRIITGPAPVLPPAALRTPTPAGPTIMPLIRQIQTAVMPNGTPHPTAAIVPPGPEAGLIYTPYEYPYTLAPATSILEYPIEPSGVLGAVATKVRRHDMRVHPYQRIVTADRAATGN
Sequence of UniProt P43686 (P43686 whole entry, looked up): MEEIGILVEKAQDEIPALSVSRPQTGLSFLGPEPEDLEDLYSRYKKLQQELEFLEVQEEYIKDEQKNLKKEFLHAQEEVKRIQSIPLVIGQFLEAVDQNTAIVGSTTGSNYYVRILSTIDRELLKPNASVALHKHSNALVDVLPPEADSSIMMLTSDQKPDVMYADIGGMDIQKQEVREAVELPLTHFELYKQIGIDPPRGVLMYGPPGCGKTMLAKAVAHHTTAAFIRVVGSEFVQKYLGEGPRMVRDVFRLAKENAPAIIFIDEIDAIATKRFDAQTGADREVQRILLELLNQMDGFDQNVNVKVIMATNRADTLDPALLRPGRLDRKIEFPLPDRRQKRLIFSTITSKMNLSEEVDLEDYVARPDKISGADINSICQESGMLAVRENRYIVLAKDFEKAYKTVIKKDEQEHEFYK
Sequence of UniProt P62333 (P62333 whole entry, looked up): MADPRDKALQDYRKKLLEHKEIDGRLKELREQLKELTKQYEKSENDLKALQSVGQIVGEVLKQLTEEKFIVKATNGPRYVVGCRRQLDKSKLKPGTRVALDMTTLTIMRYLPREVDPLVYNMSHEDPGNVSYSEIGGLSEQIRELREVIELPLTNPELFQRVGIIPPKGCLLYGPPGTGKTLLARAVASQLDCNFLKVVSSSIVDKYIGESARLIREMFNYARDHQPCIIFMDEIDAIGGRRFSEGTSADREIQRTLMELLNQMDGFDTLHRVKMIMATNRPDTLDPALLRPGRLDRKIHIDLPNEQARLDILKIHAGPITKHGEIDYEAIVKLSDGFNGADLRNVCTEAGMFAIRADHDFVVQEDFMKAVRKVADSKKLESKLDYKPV

Target | log2 fold change [1] | log2 fold change [2] | log2 fold change [3] | log2 fold change [4] | log2 fold change [5]
PISD (UniProt Q9UG56) | 0.002 | -0.024 | 0.079 | -0.011 | 0.043
QRSL1 (UniProt Q9H0R6) | -0.01 | 0.142 | 0.147 | 0.05 | 0.041
PI4K2B (UniProt Q8TCG2) | 0.007 | 0.031 | 0.065 | 0.024 | -0.041
PI4K2A (UniProt Q9BTU6) | 0.015 | 0.043 | 0.064 | -0.004 | 0.013
PKM (UniProt P14618) | -0.008 | 0.032 | 0.004 | -0.005 | 0.026
PSMC2 (UniProt P35998) | 0.031 | -0.085 | -0.092 | 0.002 | 0.001
PSMD7 (UniProt P51665) | 0.033 | -0.102 | -0.024 | 0.034 | 0
POLR2D (UniProt O15514) | 0.003 | 0.134 | -0.006 | 0.17 | 0.045
PIP4P2 (UniProt Q8N4L2) | 0.045 | 0.048 | -0.066 | -0.017 | -0.018
PLK1 (UniProt P53350) | 0.02 | 0.037 | 0.019 | -0.012 | 0.007
PIGH (UniProt Q14442) | 0.044 | 0.064 | 0.144 | -0.046 | -0.024
PRPSAP2 (UniProt O60256) | 0.009 | -0.026 | -0.027 | -0.012 | 0
PTGR2 (UniProt Q8N8N7) | 0.004 | 0.055 | 0.581 (active) | -0.043 | -0.091
PPP6R1 (UniProt Q9UPN7) | -0.011 | 0.002 | 0.108 | 0.005 | 0.001
PRKD2 isoform 3 (UniProt Q9BZL6) | -0.051 | 0.238 | -0.057 | 0.064 | 0.028
PIK3CD (UniProt O00329) | -0.166 | -0.126 | 0.424 (active) | -0.086 | 0.018
PSMD9 (UniProt O00233) | 0.014 | 0.017 | -0.004 | 0.007 | 0.016
PDSS2 (UniProt Q86YH6) | -0.066 | 0.052 | 0.085 | 0.005 | 0.094
PRKCD (UniProt Q05655) | -0.05 | 0.082 | 0.071 | 0.004 | -0.021
PRPF40A (UniProt O75400) | -0.008 | 0.016 | 0.123 | -0.022 | 0.037
POLR3K (UniProt Q9Y2Y1) | -0.009 | -0.008 | -0.029 | 0.021 | 0.056
PRKAB2 (UniProt O43741) | -0.133 | 0.084 | -0.087 | -0.117 | -0.077
PLSCR1 (UniProt O15162) | 0.017 | 0.036 | -0.016 | -0.051 | 0.055
PEX16 isoform 2 (UniProt Q9Y5Y5) | -0.01 | 0.095 | 0.087 | -0.031 | -0.048
PEX7 (UniProt O00628) | -0.371 (active) | 0.035 | 0.136 | 0.021 | -0.03
PPID (UniProt Q08752) | -0.079 | 0.031 | 0.036 | -0.035 | -0.031
PSMC4 (UniProt P43686) | 0.022 | -0.117 | -0.022 | 0.006 | 0.001

Target | log2 fold change [1] | log2 fold change [2] | log2 fold change [3] | log2 fold change [4] | log2 fold change [5]
PSMC6 (UniProt P62333) | 0.04 | -0.087 | -0.037 | 0.017 | 0.006
PLA2G15 (UniProt Q8NCC3) | 0.02 | -0.01 | -0.034 | -0.001 | 0
PATL1 (UniProt Q86TB9) | -0.019 | -0.004 | 0.095 | 0 | -0.021
PPM1G (UniProt O15355) | -0.139 | 0.025 | 0.081 | 0.002 | -0.089
POLD3 (UniProt Q15054) | -0.027 | 0.14 | 0.104 | -0.037 | -0.009
PLD3 (UniProt Q8IV08) | 0.022 | 0.058 | 0.033 | 0.017 | 0.009
POLR2G (UniProt P62487) | 0.082 | 0.176 | 0.001 | 0.167 | -0.016
POLR3D (UniProt P05423) | 0.008 | -0.072 | -0.013 | 0.056 | 0.096
PRKAB1 (UniProt Q9Y478) | 0.011 | 0.037 | -0.024 | -0.093 | -0.037
PTMA (UniProt P06454) | 0.029 | 0.017 | -0.105 | -0.166 | -0.009
PLBD2 (UniProt Q8NHP8) | 0.011 | 0.01 | 0.01 | -0.006 | 0.007
PMPCB (UniProt O75439) | 0.005 | 0.111 | 0.01 | 0.012 | -0.053
PRKCB isoform 2 (UniProt P05771) | -0.034 | 0.028 | 0.053 | 0.027 | -0.008
QKI (UniProt Q96PU8) | -0.016 | 0.039 | 0.105 | -0.082 | 0.01
PPP1CA (UniProt P62136) | 0.003 | 0.022 | 0.025 | 0.016 | 0.015
PRPF4B (UniProt Q13523) | 0.118 | -0.098 | 0 | 0.109 | 0.168
PTTG1 (UniProt O95997) | -0.005 | 0.003 | 0.014 | 0.004 | 0.011
PDE6D (UniProt O43924) | -0.053 | 0.238 | -0.004 | -0.13 | 0.017
PHKG2 (UniProt P15735) | 0.028 | -0.033 | 0.013 | 0.051 | 0.026
PSME4 (UniProt Q14997) | -0.041 | 0.017 | 0.017 | -0.025 | -0.048
PTPA (UniProt Q15257) | -0.013 | 0.021 | 0.005 | -0.041 | -0.003
PSMD6 (UniProt Q15008) | 0.019 | -0.088 | -0.116 | -0.006 | 0.001
POLA1 (UniProt P09884) | -0.059 | 0.105 | 0.101 | -0.012 | 0
PTRHD1 (UniProt Q6GMV3) | -0.002 | 0.056 | 0.046 | -0.073 | 0.033
PCGF2 (UniProt P35227) | -0.046 | 0.133 | -0.015 | 0.002 | -0.05
PYGB (UniProt P11216) | 0.024 | 0.037 | 0.003 | 0.015 | -0.003
